Tb PFK inh-1 = qHTS Assay to Find Inhibitors of T. brucei phosphofructokinase. ATP-dependent 6-phosphofructokinase (Trypanosoma brucei brucei), O15648. T. brucei PFK, ADP-Glo luminescence. 0.17% of 330,000 active. AID 485367, 2010. Potency, µM (doses to about 57.5 µM), without a hit: at the highest dose activity, negative = inhibition, most hits filed as inhibitors;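 further: potency means the concentration at half of the fitted maximal effect; 0% = uninhibited 1x PFK enzyme wells and -100% = no-enzyme wells; nearly all actives have a fitted effect of over 60% in size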
Target sequence (O15648 whole entry, looked up): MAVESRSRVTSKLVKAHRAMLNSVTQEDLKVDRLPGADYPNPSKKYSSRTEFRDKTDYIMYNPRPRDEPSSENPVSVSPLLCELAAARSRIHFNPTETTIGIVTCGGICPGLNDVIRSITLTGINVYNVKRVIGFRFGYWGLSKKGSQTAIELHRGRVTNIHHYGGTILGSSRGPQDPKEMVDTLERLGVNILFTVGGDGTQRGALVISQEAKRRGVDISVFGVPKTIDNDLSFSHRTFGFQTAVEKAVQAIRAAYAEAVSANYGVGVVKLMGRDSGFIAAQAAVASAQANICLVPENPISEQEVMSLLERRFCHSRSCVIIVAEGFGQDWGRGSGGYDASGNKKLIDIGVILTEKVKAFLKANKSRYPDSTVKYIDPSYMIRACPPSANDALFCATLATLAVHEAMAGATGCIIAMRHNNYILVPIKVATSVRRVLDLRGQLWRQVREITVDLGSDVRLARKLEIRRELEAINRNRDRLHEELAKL
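1.25 nM PFK with 0.5 mM F6P and 0.1 mM ATP in 0.1 M TEA pH 8.0, 5 mM MgCl2, incubated 45 min at room temperature; ADP measured by ADP-Glo luminescence; compounds titrated up to 57 uM.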
TCR act = Activators of T cell receptors: qHTS campaign; AID 504894, 2011; 330,000 tested, under 10 active; primary human leukocytes, anti-CD3, IL-2 HTRF, 48 h; Potency, µM (top dose mostly 9.22 µM), for inactives: at the highest dose activation of IL-2 secretion, actives largely listed as activators; further: % of control where 0% means no effect
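HTRF read-out of IL-2 secretion: europium cryptate donor excited at 320nm, d2 acceptor emission at 665nm. Cells were primary human leukocytes incubated 48 hr with compounds and a-CD3 beads, supplying TCR signal only.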
PKM2 activator = qHTS Assay for Activators of Human Muscle isoform 2 Pyruvate Kinase | 0.34% of 260,000 active | AID 1631, 2009 | Pyruvate kinase PKM (Homo sapiens), P14618 | purified PKM2, Kinase-Glo ATP luminescence, activation; response scale: 0% is enzyme alone, no compound | Potency, µM (highest dose often 57.5 µM), for inactives: top-dose activation, actives largely listed as activators; further: potency means the concentration at half of the fitted maximal effect; on the % scale 0 is the no-effect control and ±100 the full control effect; nearly all actives have a fitted effect of over 55% in size
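hPK-M2, >95% pure; 0.1 mM ADP / 0.5 mM PEP final; imidazole pH7.2 buffer w/ 7 mM MgCl2, 50 mM KCl; 1 h RT; Kinase-Glo lum. Intermediate enzyme activity for dual inhibitor/activator qHTS.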
Integrin act MD = qHTS for Activators of Integrin-Mediated Alleviation for Muscular Dystrophy; alpha7betagal myoblasts, beta-gal FDG fluorescence, 48 h; Potency, µM (series often up to 38.3 µM), for inactives: at the top dose activation, actives largely listed as activators; 0.064% of 350,000 active;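 further: potency means the concentration at half of the fitted maximal effect; 100% = response of the positive control SU9516; nearly all actives have a fitted effect of over 60% in size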
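alpha7betagal+/- myoblasts (passage 13, 250/well) treated 48 h at 37C with compounds at 1:260 dilution of DMSO stock. Lysed, then beta-galactosidase activity read as FDG fluorescence (ex 480/em 540) after 30 min, with pre-read for autofluorescence.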
IL-2 act = qHTS of IL-2 Activators. IL-2 activation reporter assay, cell-based qHTS; stimulated with anti-CD3/CD4/CD28 beads; in transgenic mouse T cells. activation, % (series mostly up to about 46 µM). 0.065% of 360,000 active. AID 652025, 2013; in the data active means activation above about 50%; inconclusive means mostly about 30% to 49%; further: 0% is about no effect
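Unstimulated transgenic mouse T cells; 60-min compound exposure; bead-based TCR/CD4/CD28 stimulation; 18 h culture, 37 degrees C; dual fluorescence (EGFP, DsRed) plate cytometry.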
AT treatment = qHTS Assay for Identifying a Potential Treatment of Ataxia-Telangiectasia. F2112 A-T fibroblasts, KAP-1 phosphorylation AlphaLISA; neocarzinostatin DNA damage 30 min before lysis. Potency, µM (series often up to 57.5 µM), inactives show at the top dose activation, usual class: activators. 0.19% of 320,000 active. AID 485349, 2010; further: potency means the concentration at half of the fitted maximal effect; % of control where 0% means no effect; nearly all actives have a fitted effect of over 45% in size
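hTERT-immortalized A-T patient fibroblasts (F2112), 500 cells/well in OPTI-MEM, 1% FBS, got compounds for 60 min, then NCS for 30 min at 37C. Lysates were then assayed for phospho-KAP-1 by AlphaLISA (anti-pKAP1 donor, anti-KAP1 acceptor beads), 6 hr at 25C.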
Tb PFK KinaseGlo = Tb PFK orthogonal confirmatory assay using ATP depletion (Kinase-Glo Plus) as an alternative measure of Tb PFK activity: Hit Validation. 47% of 1,100 active. Potency, µM (titrated, usually from 57.5 µM), for the others: top-dose inhibition. AID 504636, 2011. shares compounds with Tb PFK inh-1. Tb PFK enzyme, ATP depletion, Kinase-Glo Plus luminescence; calls by dose curve; further: potency means the concentration at half of the fitted maximal effect; nearly all actives have a fitted effect of over 60% in size
Tb PFK inh-2 = Inhibitors of T. brucei phosphofructokinase: Hit Validation; 41% of 1,100 active; purified T. brucei PFK, ADP-Glo luminescence, 45 min; shares compounds with Tb PFK inh-1; Potency, µM (highest dose often 57.5 µM), without a hit: top-dose activity change, negative = inhibition, usual class: inhibitors;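 further: potency means the concentration at half of the fitted maximal effect; plate controls were full PFK enzyme control for no effect and no enzyme control for full effect; nearly all actives have a fitted effect of over 60% in size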
Starred values were filed as active, the others as inactive; ? = inconclusive; . = not tested or not shown; [ ] = dose if it differs, or a comment. This is a sample that favours compounds with a hit; in the whole collection about 0.69% have one here. Unless noted, the call rests on the fitted dose curve; in most records, active means well fitted curve in the direction sought with a large enough effect; inconclusive means small, poorly fitted or top-dose-only effect, or another doubt; inactive means no such curve, though single readings can be large; an effect the other way counts as inactive or inconclusive.

SMILES	Tb PFK inh-1	TCR act	PKM2 activator	Integrin act MD	IL-2 act	AT treatment	Tb PFK KinaseGlo	Tb PFK inh-2
NS(=O)(=O)c1cc(C(=O)NC2CCSc3ccccc32)ccc1Cl (stereo unspecified)	?	-3.8%	-5.6%	1.3%	-2.4	-2.0%	?	?
NS(=O)(=O)c1ccc(NC(=O)COc2ccc(Cl)cc2)cc1	1.9µM*	-23.0%	.	6.1%	1.4	-8.8%	1.07µM*	?
O=C(c1ccccc1)N1CCN(c2ccccc2)CC1	.	-1.9%	.	?	-0.9	.	.	.
O=C(Nc1ccc2c(c1)OCCO2)c1ccc(Cl)c([N+](=O)[O-])c1	26.9µM*	8.9%[46.1 µM]	-5.3%	-20.7%	-1.4	-4.6%	12µM*	26.9µM*
Clc1ccc(Cn2ncc3c(N4CCCC4)ncnc32)cc1	?	1.6%	-8.9%	-11.8%	-0.5	-8.7%	?	?
O=C(C(=O)N1CCOCC1)c1cn(CC(=O)N2CCc3ccccc3C2)c2ccccc12	?	-5.3%	-4.7%	6.3%	-1.4	1.3%	?	?
COc1ccccc1C(=O)Nc1ccc2c(c1)C(=O)NC2=O	23.9µM*	7.7%	2.1%	22.6%	1.3	0.3%	19µM*	?
COc1ccc(CC2c3cc(OC)c(OC)cc3CCN2C)cc1O (stereo unspecified)	-13.4%	-1.2%	0.1%	-6.1%	0.2	2.8%	.	.
CC(C)CC(C)N (stereo unspecified)	3.0%	0.5%	.	.	0.3	-2.1%	.	.
COC(=O)C1=C(c2ccc(OCc3ccccc3)cc2)C[C@@H]2CC[C@H]1N2C(=O)NC1CCN(Cc2ccccc2)CC1	-2.6%	-6.0%	.	-42.2%	-0.8	0.0%	.	.
Oc1ccc(/C=N/Nc2nccnc2Cl)cc1	?	9.3%	-45.8%	9.4%	-1.1	17.0%	-31.0%	19µM*
COc1ccc(OC(=O)N(C)C[C@@H]2OCc3cnnn3CCCC(=O)N([C@H](C)CO)C[C@H]2C)cc1	.	.	.	1.1%	-1.7	.	.	.
COC(=O)C(O)(c1ccc(NC(=O)NC2CCCCC2)cc1)C(F)(F)F (stereo unspecified)	-7.8%	3.3%[46.1 µM]	6.1%	7.8%	0.4	1.8%	.	.
O=C(O)CCC(=O)Nc1ccc(SSc2ccc(NC(=O)CCC(=O)O)cc2)cc1	?	-0.6%	.	26.8%	-3.3	6.7%	8.49µM*	16.9µM*
COC(=O)C1=C(c2cccc(Cl)c2)C[C@@H]2CC[C@H]1N2C(=O)N1CCCC1	-1.3%	-4.4%	.	-6.3%	-2.6	3.4%	.	.
O=C(Cc1ccc(Cl)c(Cl)c1)Nc1cccc(S(=O)(=O)N2CCOCC2)c1	21.3µM*	.	-20.8%	26.3%	0.2	2.3%	9.53µM*	16.9µM*
CC(OC(=O)c1cn(C)c2ccccc12)C(=O)N(C)c1ccccc1 (stereo unspecified)	-0.4%	2.2%	.	21.6%	-0.9	3.6%	.	.
CC(C)c1ccc(NC(=O)CSc2nnc(OC(=O)N(C)C)n2C2CC2)cc1	-3.9%	3.1%	0.6%	-36.9%	2.1	0.9%	.	.
CC(NCc1ccc(Cl)c(Cl)c1)C(O)c1ccccc1 (stereo unspecified)	?	-1.4%	5.8%	7.9%	-1.5	-1.3%	12µM*	23.9µM*
C[C@H]1COc2cc(N3CCN(C)CC3)ccc2S(=O)(=O)N1	.	.	.	.	0.2	.	.	.
COC(=O)C1=C(c2ccc(OCc3ccccc3)c(F)c2)C[C@@H]2CC[C@H]1N2C	.	.	.	-27.6%	-1.7	.	.	.
O=C(Nc1cccc(OC(=O)N2CCOCC2)c1)N1CCOCC1	-3.5%	-4.0%	-7.5%	5.1%	0.7	4.6%	.	.
Oc1ccccc1-[n+]1c(-c2ccccc2)cc(-c2ccccc2)c(O)c1-c1ccccc1	-3.3%	-4.9%	.	-12.5%	-0.7	17.7%	.	.
C[C@]12C[C@@H](O)[C@H](O)CC1=CCC1C2CC[C@@]2(C)C1CC[C@@H]2O (stereo partly specified)	-3.4%	-4.1%	.	13.6%	1.6	17.2%	.	.
CCc1c(C)sc(NC(=O)c2ccoc2C)c1C(N)=O	?	.	-45.3%	4.0%	-0.6	0.2%	3.38µM*	8.49µM*
SMILES	Tb PFK inh-1	TCR act	PKM2 activator	Integrin act MD	IL-2 act	AT treatment	Tb PFK KinaseGlo	Tb PFK inh-2
NC(=S)N=Nc1ccc(NN=C(N)N)cc1	?	7.8%	-1.2%	.	-0.3	-11.9%	6.75µM*	13.5µM*
CCN1CCN(C(=S)c2ccc(Br)cc2)CC1	?	.	-1.7%	-9.4%	-2.5	0.8%	10.7µM*	26.9µM*
Oc1ccc(/C=N/NP(=S)(c2ccccc2)c2ccccc2)c(O)c1O	1.0%	-5.4%	21.7%	0.0%	0.2	-3.0%	.	.
CC1C(=O)OC2CCN3CC4OC4(COC(=O)C(C)(O)C1(C)O)C23 (stereo unspecified)	.	-3.2%	.	15.4%	-0.3	.	.	.
O=[N+]([O-])c1ccc(N/N=C/c2ccc(O)c(O)c2O)c(S(=O)(=O)N2CCOCC2)c1	?	-10.3%	20.5%	-14.2%	-0.2	-4.1%	?	?
NCCc1ccc(O)c(O)c1	?	10.5%	0.7%	.	-0.3	-21.5%	?	-19.8%
O=C(COC(=O)c1ccccc1Oc1ccccc1)NCc1ccco1	26.9µM*	-0.7%	11.0%	-11.1%	-3.3	0.9%	16.9µM*	?
O=S(=O)(c1ccc(NC(=S)NCc2ccc(F)cc2)cc1)N1CCOCC1	23.9µM*	3.4%	-3.7%	?	-2.7	1.1%	12µM*	30.1µM*
O=C1CC(c2cccnc2)=NN1c1ccc(Cl)cc1Cl	?	3.9%	13.5%	18.5%	9.1	-7.7%	-9.0%	-0.7%
COC(=O)C1=C(c2cccc(OC)c2OC)C[C@@H]2CC[C@H]1N2C(=O)NCc1ccco1	.	4.0%	.	-6.1%	0.1	.	.	.
Cc1ccc(/C=C2/C(=O)NC(=O)N(CCc3ccc(F)cc3)C2=O)o1	1.4%	-1.9%	?	-28.8%	1.6	6.8%	.	.
